This passage reports growth results from PubChem BioAssay (NCI).

This is part of a sample that, as a whole, favours compounds with a hit. Of some 83,000 tested, about 20% had one in any assay.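 Values shown are percent growth following 48 h exposure of cells in 96-well plates to a single concentration of compound; below 10 was considered active.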 Calls of active or inactive are those of the source.

This assay has as its system MDA-MB-468 breast. Put plainly: NCI-60 one-dose screen, 48 h (100 = growth as untreated, 0 = no growth, -100 = all killed). The settings on record: 10 µM unless noted.
`CCOC(=O)c1cc(C#N)n2ncc3ccccc3c12`: the growth is 87.9% (inactive).
As for `COc1ccc(-c2cc(-c3ccccc3)nc(N3CCN(CCNc4ccnc5cc(Cl)ccc45)CC3)n2)cc1`, the figure is -54.7% (active).
As for `N#Cc1c(N)nc2c(nnn2-c2cccc(C(F)(F)F)c2)c1N`, the figure is 76.4% (inactive); as for `N=c1n(Cc2ccccc2)c(N)cc(=O)n1Cc1ccccc1`, 83.3% (inactive).
As for `COc1cccc(C2C3=C(COC3=O)N(CCO)c3cc(OC)ccc32)c1` (stereo not given), the figure is -13.2% (active); as for `CC(=O)N1C(=S)NC(=O)C1Cn1c(-c2ccccc2)nc2ccccc21` (stereo not given), 96.8% (inactive).
Consider `Cc1c(C(N)=O)sc2c1c(=O)n(Cc1ccccc1)c1nnc(S(=O)(=O)CC(=O)Nc3ccc(Cl)cc3)n21`, for which the growth is 33.2% (inactive).
To `OC[C@@H](O)[C@@H](O)CO` belongs 102% (inactive).
As for `Cc1ccc(C(=O)Nc2ccc(Cl)cc2C(=O)NCc2ccccc2)cc1`, the figure is 83% (inactive); as for `CCCCCCCCCCCC[N+](C)(C)Cc1ccccc1`, -26.4% (active).
